Among all 320,000 compounds or so, about 480 (0.15%) were called active. Roughly 1% stayed inconclusive and do not appear here. Rule as the data show it: active = inhibition above about 26% (passing the limit was not always enough); inconclusive = no clear call, values can overlap the other calls. This excerpt belongs to a sample that is enriched for actives.

The test deals with Histone deacetylase 3 (Homo sapiens) (UniProt O15379). Kind of test: inhibition of human HDAC3 enzyme activity – biochemical, fluorescence, cell-free homogeneous, primary screen (AID 2718). The following applies: recombinant HDAC3, fluorogenic peptide/trypsin coupled, at 8.3 µM, hits give high values.
Chain of Histone deacetylase 3 (Homo sapiens) (O15379 whole entry, looked up): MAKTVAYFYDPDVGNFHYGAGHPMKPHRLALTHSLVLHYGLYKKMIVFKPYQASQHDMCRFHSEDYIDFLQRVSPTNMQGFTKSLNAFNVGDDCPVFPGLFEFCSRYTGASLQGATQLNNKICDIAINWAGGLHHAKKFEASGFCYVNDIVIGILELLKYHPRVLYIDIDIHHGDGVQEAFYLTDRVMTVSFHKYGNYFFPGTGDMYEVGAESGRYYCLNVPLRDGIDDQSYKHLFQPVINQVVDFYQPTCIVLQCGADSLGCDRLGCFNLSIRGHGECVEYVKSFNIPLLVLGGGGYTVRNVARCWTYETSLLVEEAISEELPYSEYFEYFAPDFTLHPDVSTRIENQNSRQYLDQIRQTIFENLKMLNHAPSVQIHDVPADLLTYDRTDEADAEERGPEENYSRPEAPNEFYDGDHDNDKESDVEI
As for `COc1ccc(S(=O)(=O)N(C)C[C@@H]2Oc3ccc(NC(=O)Nc4c(C)noc4C)cc3C(=O)N([C@H](C)CO)C[C@@H]2C)cc1`, the inhibition was -1.76% (inactive).

On to `Cc1cc(C)n(C(=O)CCNC(=O)c2ccccc2Cl)n1`, for which the inhibition was -13.4% (inactive).

Regarding `Cc1ccc(S(=O)(=O)N(CCCN(C)C)Cc2ccc3c(c2)OCO3)cc1`, the inhibition is 5.59% (inactive).

For `O=C(Cc1ccccc1)Nc1c(Cl)ccc2nsnc12`, the inhibition is 2.55% (inactive).

Regarding `C#CCOCCOCCOCCNc1nc(N2CCN(C(=O)CCCCCCCCCCNC(=O)Cn3cc(CCCCCN)nn3)CC2)nc(N2CCN(C(=O)CCCCCCCCCCNC(=O)[C@H](CO)n3cc(CCCSC)nn3)CC2)n1`, the inhibition is 22.2% (inactive).

Consider `CCOC(=O)c1nn(-c2ccccc2F)c2nc(Nc3ccccc3)cc(=O)n12`, for which the inhibition is 4.54% (inactive).

On to `Cc1ccc(-c2nc(-c3cccnc3)sc2CC(=O)Nc2ccc(C)c(Cl)c2)cc1`, for which the inhibition is 6.66% (inactive).

As to `O=C(OCC(=O)N1CCCCCC1)c1ccc(Cl)nc1`, the inhibition is 0.75% (inactive).

As for `COc1ccc(NC(=O)CNC(=O)Cn2ccc3ccccc3c2=O)c(OC)c1`, the inhibition is -0.211% (inactive).

As to `COc1ccc2nc3n(c(=O)c2c1)-c1ccc(Cl)cc1C(=O)NC3Cc1ccccc1` (stereo not drawn), the inhibition was -1.2% (inactive).

On to `Cc1ccc(S(=O)(=O)NCCNC(C)c2ccc(Br)cc2)cc1` (stereo not drawn), for which the inhibition was 6.4% (inactive).

As to `O=C(N/N=C\c1ccc(-c2ccc(Cl)c(Cl)c2)o1)C(=O)N1CCCC1`, the inhibition was -2.85% (inactive).

As to `CC(=O)Nc1ccc(S(=O)(=O)NCCC(=O)N2CCN(c3ccccc3Cl)CC2)cc1`, the inhibition was -4.42% (inactive).

For the compound `Fc1ccccc1-c1cc2cc3c(cc2cn1)OCO3`, the inhibition was 0.895% (inactive).

For the compound `O=C(O)C1C2C=CC(O2)C1C(=O)NCCc1cccc(Cl)c1` (stereo not drawn), the inhibition is -6.57% (inactive).

As to `O=C(Nc1ccc(Br)cn1)C1CCN(S(=O)(=O)c2cccs2)CC1`, the inhibition is -1.41% (inactive).

In the case of `CCCn1c(=O)c2c(C(F)(F)F)cc(-c3cccs3)nc2n(CCC)c1=O`, the inhibition is 1.67% (inactive).

As for `COc1ccccc1NS(=O)(=O)c1ccc(C)c(C(=O)NNC(=O)c2csc(N3CCOCC3)n2)c1`, the inhibition was -8.84% (inactive).

As for `Cc1nn(C)c(C)c1CN(C(=O)CCc1nnc(Cc2c[nH]c3ccccc23)o1)C(C)C`, the inhibition was -1.72% (inactive).

On to `COc1ccc(-c2c(-c3cc(OC)cc(OC)c3)n(C)c3ccc(-c4ccn[nH]4)cc23)cc1`, for which the inhibition was -1.8% (inactive).

On to `O=C1N[C@@H](c2ccccc2)COC(=O)[C@H](Cc2ccc(F)cc2)C/C=C\C[C@@H]1CC(=O)N(CCO)Cc1ccccc1`, for which the inhibition is 8.45% (inactive).

On to `O=C(Nc1ccccc1F)c1ccc(S(=O)(=O)N2CCCCCC2)cc1`, for which the inhibition is 7.14% (inactive).

Consider `COc1ccc(NC(=O)N(C)C[C@H]2Oc3ccc(NC(=O)C4CC4)cc3C(=O)N([C@H](C)CO)C[C@@H]2C)cc1`, for which the inhibition was 2.07% (inactive).

As to `C=C(C)COc1ccc(-c2n[nH]c(C)c2-c2ccccc2)c(O)c1`, the inhibition was 28.9% (active).

`CN(C(=O)c1cccc(NC(=O)C2CCN(C(=O)OC(C)(C)C)CC2)c1)C1CCC1`: the inhibition was -2.89% (inactive).

For the compound `CC1COC2C(O1)N(S(C)(=O)=O)CCN2S(C)(=O)=O` (stereo not drawn), the inhibition is -8.42% (inactive).

Consider `CCOC(=O)c1ccc(N2C(=O)CC(N(C)Cc3ccccc3)C2=O)cc1` (stereo not drawn), for which the inhibition is -1.1% (inactive).

Consider `CN1CCN(S(=O)(=O)c2cccc(C(=O)O)c2)CC1`, for which the inhibition is -5.01% (inactive).

As for `COc1ccc(C(=O)COC(=O)C(O)c2ccccc2)c(OC)c1` (stereo not drawn), the inhibition was 8.77% (inactive).

`COc1ccccc1-n1nnnc1SCC(=O)NC(=O)Cc1ccccc1`: the inhibition is -1.86% (inactive).

For the compound `COC(=O)c1nc(NC(=O)c2ccccc2)n[nH]1`, the inhibition is 58.7% (active).

With `Cc1ccc(C)c(S(=O)(=O)N2CCN(c3ncnc4sccc34)CC2)c1`, the inhibition was 8.6% (inactive).

Regarding `CSCCC(NC(=O)c1ccco1)C(=O)NCCc1ccc(F)cc1` (stereo not drawn), the inhibition is -4.83% (inactive).

Consider `CC(C)(C)OC(=O)C[C@@H]1C/C=C\C[C@@H](CC(=O)N[C@H](CO)Cc2ccccc2)C(=O)NC[C@@H](c2ccccc2)OC1=O`, for which the inhibition is -3.9% (inactive).

`Cc1ccsc1C(=O)NNC(=O)COc1ccc(Br)cc1`: the inhibition was -2.82% (inactive).

With `CC(=O)c1ccc(NC(=O)CSc2nc3ccccc3c(=O)n2CCCN2CCOCC2)cc1`, the inhibition was 12.2% (inactive).

As for `O=C(COc1ccc(F)cc1Br)NCC1COc2ccccc2O1` (stereo not drawn), the inhibition was -3.53% (inactive).

Regarding `COc1cc(/C=C/C(=O)OCC(=O)c2ccccc2)cc(OC)c1OC`, the inhibition is -7.7% (inactive).

With `Clc1ccc2nc(CSc3ccccc3)cn2c1`, the inhibition was 10.1% (inactive).

For `O=C(Cn1c(N2CCN(C/C=C/c3ccccc3)CC2)nc2ccccc21)c1ccccc1`, the inhibition is 11.7% (inactive).

For `O=C(NC(=S)NC1CCSC1=O)c1ccccc1F` (stereo not drawn), the inhibition is -7.58% (inactive).

Regarding `Cn1c(NC(=O)c2ccccc2)nc2ccccc21`, the inhibition is 9.99% (inactive).

With `COc1ccc(N2C(=O)C(CC(=O)Nc3ccc(F)cc3)N(CCc3cccs3)C2=O)cc1` (stereo not drawn), the inhibition is -0.706% (inactive).

For the compound `Cc1ccc(NS(=O)(=O)c2ccc(C(=O)NCCCN3CCOCC3)cc2)cc1`, the inhibition is -2.45% (inactive).

As for `Cc1ccccc1N/C(SCc1ccc(Cl)cc1)=C(/C#N)C(N)=O`, the inhibition is 15.5% (inactive).

Turning to `C=CC[C@@H](CC(=O)N[C@@H](CO)Cc1ccccc1)C(=O)NCCOC(=O)[C@@H](CC=C)CC(=O)OC(C)(C)C`, the inhibition was 0.71% (inactive).

For the compound `S=c1[nH]c2ccccc2c2ccccc12`, the inhibition was 2.2% (inactive).

Consider `CC1(C)CC(=O)C=C(c2ccc(Cl)c(C(F)(F)F)c2)C1`, for which the inhibition was 3.15% (inactive).

On to `CC(C)CC1(C)NC(=O)N(CC(=O)Nc2ccc3c(c2)OCCO3)C1=O` (stereo not drawn), for which the inhibition is 0.72% (inactive).

Turning to `CCOC(=O)C1=C(CC)Nc2ccccc2N=C1N`, the inhibition is 5.45% (inactive).

Regarding `Cc1ccc(C)c(NC(=O)c2cc(-c3cc(C)cc(C)c3O)n[nH]2)c1`, the inhibition was -1.79% (inactive).

Turning to `CC1=CCC2C(=O)N(c3cccc(C(=O)NC(C)c4ccccc4)c3)C(=O)C2C1` (stereo not drawn), the inhibition was -6.38% (inactive).

For `COc1ccc(C(=O)n2nc(-c3ccc(Cl)cc3)nc2N)cc1OC`, the inhibition is 13.1% (inactive).

In the case of `COc1ccccc1C(=O)OCC(=O)Nc1cccc(S(=O)(=O)NC2=NCCCCC2)c1`, the inhibition is -6.85% (inactive).

Regarding `C=CCC[C@@H](Cc1ccc(F)cc1)C(=O)O[C@H](CNC(=O)[C@H](CC=C)CC(=O)N(CCO)Cc1ccccc1)c1ccccc1`, the inhibition is 48.4% (active).

As for `COC(=O)c1c(CCl)noc1C(=O)NC(C)C`, the inhibition was -2.79% (inactive).

In the case of `Fc1cnc(N2CCOCC2)nc1NCc1ccccc1`, the inhibition was -0.33% (inactive).

As for `O=C(CN1CCN(C(=S)NC2CCCC2)CC1)Nc1ccc(Oc2ccccc2)cc1`, the inhibition was -5.51% (inactive).

As for `COc1cc(OC)cc(-c2c(C#Cc3ccsc3)c3cc(-c4ccc(SC)cc4)ccc3n2C)c1`, the inhibition was -8.45% (inactive).

Regarding `C=CCOc1ccc(/C=C2\SC(=S)N(CCC(=O)O)C2=O)cc1`, the inhibition is 6.13% (inactive).

Turning to `COCCN(CCOC)S(=O)(=O)NC[C@H]1O[C@@H](n2cnc3c(N)ncnc32)[C@H](O)[C@@H]1O`, the inhibition is -1.58% (inactive).

With `CCN(CC)S(=O)(=O)c1ccc2c3c(cccc13)C(=O)S2`, the inhibition is 3.45% (inactive).

In the case of `CC(C)Cn1c(SCC(=O)Nc2ccc(Cl)cc2F)nc(O)cc1=O`, the inhibition was 8.68% (inactive).

Regarding `O=C(COC(=O)c1cc[n+]([O-])cc1)Nc1ccc(Cl)c(C(F)(F)F)c1`, the inhibition was -1.85% (inactive).

As for `CC[C@@H]1CCCCc2ccccc2[C@@H](C(=O)C[C@H](O)CC(C)=O)OC1=O`, the inhibition is -4.02% (inactive).

Regarding `CNS(=O)(=O)c1cccc(C(=O)OCC(=O)N2c3ccccc3NC(=O)C2(C)C)c1`, the inhibition is 4.33% (inactive).

For `CCOc1cc2c(cc1OCC)C(C(=O)O)C(c1ccc(OC)c(O)c1)N(C)C2=O` (stereo not drawn), the inhibition is -1.3% (inactive).

For the compound `CS(=O)(=O)c1ccc(Cl)c(NC(=O)COC(=O)c2cccc(S(=O)(=O)N3CCCC3)c2)c1`, the inhibition is 5.04% (inactive).

Turning to `C=CC[C@@H](CC(=O)N[C@@H](CO)Cc1ccccc1)C(=O)N[C@H](COC(=O)[C@H](CC=C)CC(=O)OC(C)(C)C)Cc1ccccc1`, the inhibition is 7.81% (inactive).

Take `Cc1ccc2nc(-c3ccc(NC(=O)c4cccnc4)cc3)oc2c1`: the inhibition was -0.79% (inactive).

Consider `COc1ccc(CCNC(=O)CN2C(=O)COc3ccc(S(=O)(=O)N4CCCC4)cc32)cc1OC`, for which the inhibition was -4.05% (inactive).

Take `COCC(C)n1c(SCC(=O)NC2CCCCC2C)nc2ccccc2c1=O` (stereo not drawn): the inhibition is 0.838% (inactive).

For the compound `CCN(C(=O)COC(=O)c1ccccc1O)c1cccc2ccccc12`, the inhibition is 2.66% (inactive).

For `COc1ccccc1C(=O)NCC(=O)OCC(=O)NNC(=O)c1ccc(Br)cc1`, the inhibition is -9.69% (inactive).

`COc1cc(NC(=O)c2[nH]cnc2C(N)=O)cc(C(=O)Nc2cccc(C(F)(F)F)c2)c1`: the inhibition was -8.89% (inactive).

Consider `COC(=O)[C@]1(CC(C)C)N[C@H](c2ccc(SC3CCCCC3)cc2)[C@@H]2C(=O)N(C)C(=O)[C@@H]21`, for which the inhibition was 16% (inactive).

In the case of `Cc1nnc(SCC(=O)Nc2ccc(S(=O)(=O)Nc3ccc(Cl)nn3)cc2)s1`, the inhibition was 0.425% (inactive).

Consider `O=C(COc1ccc([N+](=O)[O-])cc1)Nc1ccc(N2CCCC2)cc1`, for which the inhibition was 54.5% (active).

For the compound `CN(CC(=O)NCCc1ccc(S(N)(=O)=O)cc1)CC(=O)Nc1ccc(Cl)cc1`, the inhibition was 2.8% (inactive).

With `COc1cc(OC)cc(C(=O)NCC(=O)OCC(=O)NC(C)CCc2ccccc2)c1` (stereo not drawn), the inhibition was -5.18% (inactive).

With `Cc1ccc(C(=O)N2CCC(n3nccc3NC(=O)Nc3cccc(F)c3)CC2)cn1`, the inhibition is 4.68% (inactive).

For the compound `O=C(COC(=O)c1cccc(Cl)c1)NC(=O)NCc1ccccc1`, the inhibition was 1.01% (inactive).

Turning to `CC(C)(C)OC(=O)C[C@@H]1C/C=C\C[C@H](CC(=O)N[C@@H](CO)Cc2ccccc2)C(=O)N[C@H](Cc2ccccc2)COC1=O`, the inhibition is -0.452% (inactive).

In the case of `C=C(Br)CN1CCN(CC(=C)Br)CC1`, the inhibition is -3.73% (inactive).

Consider `N=c1c2c3c(sc2ncn1N)CCCCC3`, for which the inhibition is -7.57% (inactive).

Turning to `CCOc1cc(C(C(=O)NCC2CCCO2)N(C(=O)Cn2nnc3ccccc32)c2cccc(OC)c2)ccc1O` (stereo not drawn), the inhibition was -5.33% (inactive).

In the case of `COc1cccc(NC(=O)C2c3cc(OC)c(OC)cc3C(=O)N(C)C2c2cccnc2)c1` (stereo not drawn), the inhibition was 35.6% (active).

Consider `O=C(Nc1cc(S(=O)(=O)Nc2ccc(Cl)cc2)ccc1O)c1ccc(F)cc1F`, for which the inhibition was 8.91% (inactive).

One may read the inhibition as the relative decrease from the control value, in per cent.

Source of the values: PubChem BioAssay AID2718 (Broad Institute, 2010).
